Measured values as given in PubChem BioAssay (NCI).
The panel holds about 83,000 compounds, 20% with a hit somewhere; the sample as a whole holds those more often.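 Testing used 96-well plates and a 48-hour single-concentration exposure. Example: -40 means 40% of the starting cells died.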 Values without a mark were called inactive. Active and inactive are the calls of the source. Rule for the calls: active = growth percent below 10; inactive = the rest.

Tests used:
Assay in all cases: NCI-60 one-dose screen, 48 h (100 = growth as untreated, 0 = no growth, -100 = all killed)
[1] = tested on: NCI-H23 lung; settings: 10 µM unless noted
[2] = tested on: NCI-H226 lung; settings: 10 µM unless noted
[3] = tested on: NCI-H322M lung; settings: 10 µM unless noted
[4] = tested on: NCI-H460 lung; settings: 10 µM unless noted
[5] = tested on: HOP-92 NSCLC; settings: 10 µM unless noted
[6] = tested on: A549/ATCC NSCLC; settings: 10 µM unless noted
[7] = tested on: 786-0 renal; settings: 10 µM unless noted
[8] = tested on: COLO 205 colon; settings: 10 µM unless noted
[9] = tested on: DU-145 prostate; settings: 10 µM unless noted
[10] = tested on: K-562 leukemia; settings: 10 µM unless noted
[11] = tested on: MALME-3M melanoma; settings: 10 µM unless noted
[12] = tested on: MDA-MB-231 breast; settings: 10 µM unless noted
[13] = tested on: RXF 393 renal; settings: 10 µM unless noted
[14] = tested on: SF-268 CNS; settings: 10 µM unless noted
[15] = tested on: SF-295 CNS; settings: 10 µM unless noted
[16] = tested on: SF-539 CNS; settings: 10 µM unless noted
[17] = tested on: UACC-257 melanoma; settings: 10 µM unless noted
[18] = tested on: M14 melanoma; settings: 10 µM unless noted
[19] = tested on: NCI-H522 lung; settings: 10 µM
[20] = tested on: HOP-62 NSCLC; settings: 10 µM unless noted

Row | SMILES | growth [1] | growth [2] | growth [3] | growth [4] | growth [5] | growth [6] | growth [7] | growth [8] | growth [9] | growth [10] | growth [11] | growth [12] | growth [13] | growth [14] | growth [15] | growth [16] | growth [17] | growth [18] | growth [19] | growth [20]
1 | CCN1CCN(c2nc(NNC(=O)Cc3ccccc3)nc(N3CCN(C(c4ccccc4)c4ccccc4)CC3)n2)CC1 | 95.1% | 95% | 105% | 11.1% | 82.9% | 46.6% | 64.1% | -41.3% (active) | 63.5% | 2.28% (active) | 77% | 82.7% | 66.6% | 82% | 68.3% | 86.8% | -51.5% (active) | -68.2% (active) | – | –
2 | C/C(=C\CCc1ccoc1)CC/C=C(\C)CCCC1COC(=O)C1 (stereo not drawn) | 106% | 104% | 88.9% | 98.8% | 88% | 97% | 101% | 109% | 105% | 98.4% | 89.5% | 92.6% | 99.1% | 107% | 99% | 93.4% | 101% | 104% | – | –
3 | O=C(Nc1ccccc1)P(=O)(O)c1ccccc1 | 94% | 91.2% | 119% | 105% | 78.1% | – | 110% | 114% | 108% | 95.7% | 123% | 100% | 105% | 98.5% | 122% | 90.2% | 96.5% | 103% | 102% | –
4 | C[C@H]1O[C@@H](O[C@H]2[C@@H](O)C[C@H](O[C@H]3[C@@H](O)C[C@H](O[C@H]4CC[C@]5(C)C6C[C@@H](O)[C@]7(C)[C@@H](C8=CC(=O)OC8)CC[C@]7(O)C6CC[C@@H]5C4)O[C@@H]3C)O[C@@H]2C)C[C@H](O)[C@@H]1O (stereo partly drawn) | -54.9% (active) | -100% (active) | -75.3% (active) | – | -26% (active) | – | -91.7% (active) | -85.9% (active) | -100% (active) | -24.2% (active) | -57.2% (active) | -83.6% (active) | -22.4% (active) | -100% (active) | -99.9% (active) | -96.2% (active) | -100% (active) | -81.6% (active) | – | -100% (active)
5 | Cc1ccc(-c2c3c(N)c4c(nc3nc3c2c(C)nn3-c2ccccc2)CCC4)cc1 | 66.8% | 92.6% | 89.1% | 5% (active) | 77.9% | 32.9% | 28% | -74.4% (active) | 106% | – | 91.5% | 37.4% | – | 108% | 98.5% | 72.7% | – | 88% | – | –
6 | CCN(CC)c1ccc(C(=C2C=CC(=[N+](CC)Cc3cccc(S(=O)(=O)O)c3)C=C2)c2ccc(N(CC)Cc3cccc(S(=O)(=O)O)c3)cc2)cc1 | 45.2% | 71.3% | 58.3% | 49.1% | – | – | 55.9% | 14% | 37.2% | 7.9% (active) | 59.4% | 62.3% | – | 34.5% | 15.5% | 62.1% | – | 19.5% | – | –
7 | Cc1ccc(-c2csc(N)n2)cc1 | 102% | 97.4% | 107% | 102% | 70.7% | – | 98.3% | 115% | 123% | 94.4% | 124% | 96.6% | 110% | 101% | 110% | 102% | 79.9% | 102% | 98.8% | –
8 | COP(=O)(OC)C(c1ccc(O)cc1)(c1ccc(O)cc1)c1ccc(O)cc1 | 114% | 99.7% | 103% | 113% | – | 99.9% | 82.4% | 123% | 105% | 90.6% | 127% | 93.7% | 67.2% | 106% | 82.7% | 107% | 100% | 86% | – | –
9 | CC(=O)Nc1c(Cl)cc2c(c1Cl)Cc1cc([N+](=O)[O-])ccc1-2 | 88% | 85% | 94.9% | 81.3% | 53.3% | 74.5% | 77.9% | 103% | 93.3% | 80.4% | 68.2% | 97.5% | 104% | 101% | 81.8% | 89.1% | 77.9% | 88.1% | – | –
10 | C=C1CCC2C3(C)COC(c4ccccc4)OC3CCC2(C)C1C/C=C1/C(=O)OCC1OC(C)=O (stereo not drawn) | 101% | 59.6% | 97% | 103% | 100% | 83.9% | 95.3% | 103% | 108% | 74.2% | 105% | 94.9% | 41% | 102% | 100% | 105% | 91.3% | 89.4% | – | –
11 | O=C(CSc1ncc(-c2ccccc2)n1-c1ccccc1)Nc1ccc(-c2nc3ccccc3s2)cc1 | 62.6% | – | 90.1% | 36.3% | – | 20.3% | 69.8% | 103% | 68.4% | 70.7% | 17% | 95.4% | 93.2% | 54.3% | 96.4% | 59.8% | 48.8% | 72.8% | – | 73.1%
12 | CCCCc1ccc(C(N)=O)nc1 | 102% | – | 103% | 108% | 62.5% | – | 92.6% | 118% | 102% | 109% | 108% | 102% | 103% | 101% | 109% | 105% | 97.8% | 100% | 85.3% | 99.3%
13 | NS(=O)(=O)c1ccc(-n2ncc3c(N/N=C/c4ccccc4)ncnc32)cc1 | 80.6% | – | 94.6% | 66.4% | 87.6% | 52% | 93.2% | 97.5% | 73.1% | 83.1% | 85.6% | 101% | -18.8% (active) | 76.9% | 29.8% | 76.2% | 62.4% | 116% | – | 104%
14 | O=C(COc1cccc(/C=C2\Oc3ccc4ccccc4c3C2=O)c1)c1ccc([N+](=O)[O-])cc1 | 93.8% | – | 106% | 100% | 81.2% | – | 103% | 114% | – | 67.3% | 67.2% | 83.3% | – | 85.6% | 117% | 46.5% | 102% | 79.4% | – | –
15 | O=C(O)C1C(c2ccccc2)c2ccccc2C(O)C1CO (stereo not drawn) | 106% | – | 112% | 111% | 89.1% | 111% | 107% | 99.7% | 136% | 111% | 146% | 94.9% | 123% | 116% | 120% | 99.7% | 98.9% | 99.5% | – | –
16 | O=C(c1ccccc1)c1ccc(Oc2ccc([N+](=O)[O-])cc2[N+](=O)[O-])cc1 | 86.2% | – | 109% | 103% | 52.9% | – | 71.9% | 84% | 95.9% | 11.9% | 70.2% | 89.5% | 81.1% | 87.8% | 91.2% | 55.3% | 71% | 53.8% | -26.6% (active) | 99.1%
17 | NS(=O)(=O)c1ccc(-n2ncc3c(SCc4ccccc4)ncnc32)cc1 | 100% | – | 87.7% | 105% | – | 80.8% | 85.1% | 110% | 78.1% | 74.8% | 82.8% | 91.4% | – | 96.2% | 64.7% | 91.6% | 56.6% | 67% | – | –
